# Source: PubChem BioAssay (National Center for Advancing Translational Sciences (NCATS))
# Most compounds without a hit are left out; they make up all but 4.2% or so of the library.
# uPA surface inh: cell surface uPA generation inhibition | Potency, µM (highest dose often 38.3 µM), inactives show top-dose activity change, negative = inhibition, actives largely listed as inhibitors | cell surface uPA generation assay, qHTS | 0.31% of 330,000 active | AID 540303; active = well fitted inhibition curve with a large enough effect; inconclusive = small, poorly fitted or top-dose-only effect; inactive = no such curve, though single readings can be large or run the other way; tested in mouse RAW 264.7 cells; note: potency is the fitted concentration of half-maximal effect; % is set by controls: 0 for no effect and ±100 for the full control effect; nearly all actives have a fitted effect of over 55% in size
# Sfp PPTase inh: blocks B. subtilis Sfp PPTase activity | Biochemical Sfp PPTase activity, qHTS | 3.5% of 310,000 active | Potency, µM, without a hit: largest response in the series, negative = inhibition, usual class: inhibitors;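 note: the enzyme is Sfp with the accession as filed and its product quenches rhodamine fluorescence; potency is the fitted concentration of half-maximal effect; 0% = enzyme reaction without inhibitor and -100% = no enzyme wells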
#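 Sfp 15 nM + cpd, 15 min RT; start w/ rhodamine-CoA 5 uM, BHQ-2-YbbR 12.5 uM (final); 50 mM Hepes pH 7.6, 10 mM MgCl2, 0.01% NP-40, 0.01% BSA; read 525/598 nm at 0 and 30 min.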
# ClpP mod: qHTS Assay for Activators of ClpP; ATP-dependent Clp protease proteolytic subunit (Bacillus subtilis (strain 168)), P80244; purified B. subtilis ClpP, FRET peptide cleavage, 20 min; Potency, µM (doses to about 57.5 µM), without a hit: at the top dose activity change, negative = active; 1.9% of 340,000 active; AID 651965, 2013; active = well fitted falling curve with a large enough effect; inconclusive = small, poorly fitted or top-dose-only effect; inactive = no such curve, though single readings can be large or run the other way; note: potency is the fitted concentration of half-maximal effect; the source files actives as falling curves though it sought activators and does not explain the sign; nearly all actives have a fitted effect of over 65% in size
#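 Purified B. subtilis ClpP, 10 microg/mL final in Tris/HCl pH8 with KCl, BSA, glycerol and Tween-20, cleaved an Abz/nitrotyrosine-quenched decapeptide. Fluorescence (ex 320, em 430) was read at 0 and 20 min at room temperature. Delta was normalized to 5.8 microM ADEP and DMSO/no-enzyme controls.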
# TCR activator: activates T cell receptor signaling | 330,000 tested, under 10 active | Potency, µM (highest dose often 9.22 µM), without a hit: top-dose activation of IL-2 secretion, most hits filed as activators | primary human leukocytes, anti-CD3, IL-2 HTRF, 48 h | AID 504894; note: % of control where 0% means no effect
#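 HTRF read-out of IL-2 secretion: europium cryptate donor excited at 320nm, d2 acceptor emission at 665nm. Cells were primary human leukocytes incubated 48 hr with compounds and a-CD3 beads, supplying TCR signal only.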
# * marks the source's active call; other numbers are inactive results; ? = inconclusive; . = no result given; [ ] = dose if it differs, or a comment. Unless noted, calls come from the whole dose curve; as a rule, active = well fitted curve in the direction sought with a large enough effect; inconclusive = small, poorly fitted or top-dose-only effect, or another doubt; inactive = no such curve, though single readings can be large; an effect the other way counts as inactive or inconclusive.
SMILES,uPA surface inh,Sfp PPTase inh,ClpP mod,TCR activator
O=C(N/N=C\c1ccc(F)cc1)c1csnn1,3.2%,1.41µM*,-1.6%,1.2%
Cc1ccc(NC2=C(NC(=O)c3ccccc3)C(=O)c3ccccc3C2=O)cc1Cl,?,10µM*,-0.8%,-1.3%[46.1 µM]
Cc1noc(C)c1CSCc1ccc(Cl)cc1,2.0%,-2.2%,.,0.9%
CC(C)OC(=O)Cn1c(-c2ccccc2)c(-c2ccccc2)nnc1=O,10.3%,4.4%,-1.2%,5.6%
CCS(=O)(=O)C1=NN2C(=N)/C(=C\c3ccc(SCc4ccco4)o3)C(=O)N=C2S1,14.9%,20µM*,-1.9%,-12.2%
CCOC(=O)CSc1nc2cc(OC)ccc2cc1C#N,-10.5%,11.6%,31.6µM*,0.4%
O=C(CCC(=O)N1CCN(c2cccc(Cl)c2)CC1)c1cccs1,1.0%,.,.,-1.5%
NNc1nc2ccc(F)cc2s1,-28.9%,-19.0%,-0.9%,12.6%[46.1 µM]
CC(C)(C)n1nnnc1C(c1cc2cc3c(cc2[nH]c1=O)OCCO3)N1CCSCC1 (stereo not given),-15.9%,-1.1%,25.1µM*,2.4%
O=C(Oc1cccc(C(=S)N2CCOCC2)c1)c1ccccc1,-1.0%,56.2µM*,.,1.1%
COc1ccc(C2NC(=O)C(C#N)=C(S)N2c2cccc(C)c2)cc1OC (stereo not given),-0.1%,31.6µM*,.,1.0%
CCn1c2c(c3cc(OCC(C)C)ccc31)CCCC2=O,13.7%,-16.1%,28.2µM*,-11.2%[46.1 µM]
CCOc1ccccc1N1CCN(C(=O)c2cc3ccccc3cc2OC)CC1,3.55µM*,.,-0.8%,-4.2%
O=C(Nc1nc2cc3c(cc2s1)OCO3)c1ccco1,-5.9%,-10.2%,.,-7.3%
Cc1ccc(C)c(S(=O)(=O)ON2C(=O)c3ccccc3C2=O)c1,-3.3%,17.8µM*,.,12.3%[46.1 µM]
COc1cc(NC(=O)CSc2nc(C)c(C(=O)Nc3ccccc3)c(-c3ccc(OC)c(OC)c3)c2C#N)c(OC)cc1Cl,.,.,0.4%,.
O=C(Nc1nc(=O)c2ccccc2s1)c1ccc(F)cc1,?,56.2µM*,0.5%,2.4%[46.1 µM]
COc1ccc(Cn2nnnc2C(c2ccccn2)N2CCN(c3ccc(O)cc3)CC2)cc1 (stereo not given),.,.,-8.9%,.
COc1ccc(-n2nc3c(c2NC(=O)CCCl)CSC3)cc1,-6.3%,16.3%,.,-0.8%
COc1ccc(-c2cn3ccccc3n2)cc1OC,.,89.1µM*,?,12.0%
O=C(NC1CCCC1)C(c1ccncc1)N(Cc1cccs1)C(=O)c1csnn1 (stereo not given),-6.0%,20µM*,0.0%,9.0%
O=C1C(Cl)=C(Nc2ccccc2)C(=O)c2ccccc21,15.1%,1.2%,-0.8%,4.8%[46.1 µM]
CCC(=O)Nc1ccc2c(c1)OCCO2,-2.0%,18.2%,0.1%,.
CSCc1c(C(=O)NCCc2ccccn2)oc2ccccc12,1.2%,19.7%,.,0.7%
CCN(CC)CCCNC(=O)c1ccc2c(c1)sc1nc(-c3ccc(C)cc3)cn12,.,.,-27.4%,.
SMILES,uPA surface inh,Sfp PPTase inh,ClpP mod,TCR activator
Nc1ncnc2c1ncn2[C@@H]1O[C@H](CCC(=O)NCc2ccccc2)[C@@H](O)[C@H]1O,.,.,-2.1%,.
CCOC(=O)CCCc1c[nH]c2ccccc12,.,17.9%,-5.9%,-17.5%
O=C(NCc1ccccc1Cl)c1ccc(CSc2nc3ccncc3[nH]2)cc1,0.1%,17.0%,.,-11.7%
Cc1nc(N2CCN(Cc3ccc(Cl)cc3)CC2)c2oc3ccccc3c2n1,4.5%,22.4µM*,.,0.6%
OCCN=c1cc(-c2ccccc2)oc2ccc(Cl)cc12,-13.0%,89.1µM*,-0.6%,-1.5%
CCCOc1ccc(N)cc1N,-15.1%,44.7µM*,-4.8%,2.0%
CC(OC(=O)CCNS(=O)(=O)c1ccc(Cl)cc1)C(=O)N(C)Cc1ccccc1 (stereo not given),.,.,2.0%,.
S=C(Nc1cccc(Cl)c1)N(CCCN1CCCC1)Cc1cccn1Cc1ccc(Cl)cc1,3.5%,63.1µM*,.,-4.5%
Clc1ccc(SCc2cn3ccccc3n2)cc1,-2.4%,9.8%,.,2.2%
CC1(C)Cc2c(C#N)c(N3CCN(C(=O)c4ccco4)CC3)nc(-c3ccco3)c2CS1,-7.8%,20µM*,?,-0.6%[46.1 µM]
O=C(NCc1ccco1)c1cccnc1-c1nc2ccccc2s1,-3.1%,22.4µM*,?,5.9%
COc1ccc(Cl)cc1NC(=O)CN(C)C(=O)c1cn2ccccc2n1,11.2µM*,.,-9.2%,57.2%
CC1(C)Nc2ccc(O)cc2-c2c1ssc2=S,8.5%,44.7µM*,0.5%,4.3%[46.1 µM]
Cc1ccc(S(=O)(=O)N2CCN(c3nc(-n4cccn4)nc4ccccc34)CC2)cc1,.,.,-5.6%,.
Cc1ccc(CN2CCN(Cc3cccc4nccnc34)CC2CCO)cc1 (stereo not given),-5.6%,21.3%,2.3%,-2.6%
CC1CCN(C(=O)COC(=O)CNC(=O)c2ccccc2F)CC1,1.7%,.,0.2%,-7.3%
O=C1NC2(CCCC2)C(=O)N1CC(=O)N(Cc1ccccc1)c1ccccc1,-1.3%,.,.,1.0%
CC(NC(=O)CCn1nc(-c2ccc(Cl)cc2)ccc1=O)c1ccccc1 (stereo not given),4.1%,-6.1%,-1.4%,-4.8%
O=C(Nc1ccc(-c2nc3ccccc3o2)cc1)C1CCCO1 (stereo not given),.,-0.9%,15.8µM*,6.5%
COc1ccc(C(=O)CSc2nnc(NC(=O)C3CC(=O)N(c4ccccc4)C3)s2)cc1 (stereo not given),11.0%,-2.9%,3.0%,3.3%[46.1 µM]
Cn1cc(S(=O)(=O)N2CCCCCC2)cc1C(=O)N1CCN(c2ccccc2F)CC1,.,.,-1.1%,.
COc1ccccc1NC(=O)c1ccc([N+](=O)[O-])o1,10µM*,.,-0.5%,-3.1%
COc1cc(C(=O)NCCCNc2nc3cc(C)cc(C)c3cc2C#N)cc(OC)c1OC,-1.1%,2.9%,25.1µM*,-5.9%
C#Cc1ccc(NC(=O)C2(C)CCN2C(=O)Cc2ccc(C(C)C)cc2)cc1 (stereo not given),.,.,-0.1%,.
COc1ccc(-c2nc3ccc(C(=O)NCCCN4CCOCC4)cc3nc2-c2ccc(OC)cc2)cc1,13.6%,56.2µM*,-25.6%,-12.2%
SMILES,uPA surface inh,Sfp PPTase inh,ClpP mod,TCR activator
Cc1nc(Nc2ccc(Cl)cc2)cc(-c2ccccc2)n1,.,.,4.8%,.
O=C(CN1C(=O)/C(=C/c2ccc(Cl)cc2)SC1=S)NC1C=CS(=O)(=O)C1 (stereo not given),8.2%,39.8µM*,-1.4%,-4.5%
NC(=O)NC(=O)COC(=O)/C=C/c1cccs1,1.1%,11.0%,-1.6%,-16.8%
Oc1cccc(CN2CCCCC2)c1,-3.6%,0.2%,-1.5%,-1.4%[46.1 µM]
CCOC(=O)c1sc(NC(=O)c2cc(-c3ccccc3)nc3ccccc23)c(C#N)c1C,4.0%,39.8µM*,1.2%,-3.3%
Cc1cc(OI)c(C(C)C)cc1-c1cc(C(C)C)c(OI)cc1C,.,56.2µM*,.,.
CCOC(=O)c1cnc(Cc2ccccc2)[nH]c1=O,-3.3%,10.1%,-1.2%,1.4%
CCC(=O)Nn1cnc2c(c1=O)C1(CCCCC1)Cc1ccccc1-2,6.4%,8.8%,-1.3%,2.9%
COc1ccc2c(c1)c(C(=O)N/N=C/c1ccc(Br)cc1)c(C)n2C,11.2µM*,-14.6%,-3.3%,-1.0%
